The text below walks through data of PubChem BioAssay (NCI).

Some test systems named below: NCI-H23 lung; NCI-H226 lung; NCI-H322M lung; HOP-62 NSCLC; NCI-H460 lung; HOP-92 NSCLC; NCI-H522 lung; A549/ATCC NSCLC; 786-0 renal; COLO 205 colon.
Test in all cases: NCI-60 one-dose screen, 48 h (100 = growth as untreated, 0 = no growth, -100 = all killed)
Holding throughout (conditions): 10 µM unless noted

The panel holds about 83,000 compounds, 20% with a hit somewhere; the sample as a whole holds those more often.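 Growth was measured after 48 h exposure to one concentration of compound in 96-well plates. Values under 10 count as active.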 Unmarked numbers belong to inactive results. The source made the active and inactive calls.

Regarding `Nc1c(C(=O)Nc2cccc3c2OCCO3)sc2nc3c(cc12)C(=O)CCC3`, the growth in the experiment with NCI-H23 lung is 46.4%; in the experiment on NCI-H226 lung it was 27.9%; in the experiment on NCI-H322M lung it was 45.3%; in the experiment with HOP-62 NSCLC, 46%; in the experiment with NCI-H460 lung, 8.5% (active); with HOP-92 NSCLC it was 107%. For the same compound, the growth with NCI-H522 lung was 2.24% (active); with A549/ATCC NSCLC, 37.7%; with 786-0 renal, 44.5%; in the experiment with COLO 205 colon, -3.5% (active).

In the case of `CC1(C)CC(=O)C(c2c(-c3ccccc3)[nH]c3[nH]c(=S)[nH]c(=O)c23)=C(O)C1`, the growth in the experiment on NCI-H23 lung was 110%; with NCI-H226 lung, 108%; in the experiment on NCI-H322M lung it was 102%; in the experiment with HOP-62 NSCLC, 112%; in the experiment with NCI-H460 lung it was 117%; in the experiment on HOP-92 NSCLC, 84.7%. Besides, the growth in the experiment with NCI-H522 lung was 107%; in the experiment on A549/ATCC NSCLC it was 89.8%; with 786-0 renal it was 104%; in the experiment with COLO 205 colon it was 119%.

As to `O=C(O)c1c([N+](=O)[O-])cnc2ccccc12`, the growth was 91.5% in the experiment on NCI-H23 lung; 91.8% with NCI-H226 lung; 96.6% in the experiment on NCI-H322M lung; 90.6% with HOP-62 NSCLC; 106% in the experiment on NCI-H460 lung; 131% with HOP-92 NSCLC. Moreover, the growth is 100% with NCI-H522 lung, 102% in the experiment with A549/ATCC NSCLC, 105% in the experiment with 786-0 renal and 121% in the experiment on COLO 205 colon.

Take `Cc1cc(OCc2ccc(C(F)(F)F)cc2)c2c(c1)C(=O)C=C(NCCN1CCCC1)C2=O`: the growth with NCI-H23 lung was 84.5%; in the experiment on NCI-H226 lung, 93%; in the experiment with NCI-H322M lung, 80.9%; in the experiment with HOP-62 NSCLC it was 83.1%; in the experiment on NCI-H460 lung, 43.9%; in the experiment on HOP-92 NSCLC it was 60.1%. Besides, the growth in the experiment with NCI-H522 lung was 87.6%; in the experiment with A549/ATCC NSCLC, 54.3%; in the experiment on 786-0 renal, 58.5%; with COLO 205 colon it was -77.4% (active).

For `O=C(/C=C/c1ccc(Cl)cc1)/C=C/c1cc2ccccc2[nH]c1=O`, the growth is 68% with NCI-H23 lung; 93.5% with NCI-H226 lung; 105% with NCI-H322M lung; 39.4% in the experiment on HOP-62 NSCLC; 94.4% in the experiment with NCI-H460 lung; 92.5% in the experiment on HOP-92 NSCLC. Besides, the growth in the experiment on NCI-H522 lung was 46.4%; in the experiment with A549/ATCC NSCLC, 46.5%; with 786-0 renal, 88.5%; with COLO 205 colon it was 40.8%.

With `C=C1CC2(OC1=O)C(=O)N(CCCCCCCN1C(=O)C3(CC(=C)C(=O)O3)c3ccccc31)c1ccccc12` (stereo not given), the growth was 52.6% in the experiment with NCI-H23 lung; 63% in the experiment on NCI-H226 lung; 87% with NCI-H322M lung; 117% in the experiment with HOP-62 NSCLC; 38% in the experiment on NCI-H460 lung; -1.35% (active) in the experiment on HOP-92 NSCLC. In addition, the growth in the experiment on NCI-H522 lung was -48.1% (active); with A549/ATCC NSCLC it was 83.7%; with 786-0 renal, 46.7%; with COLO 205 colon it was 12.8%.

On to `CCCC(=O)Oc1ccc(/C(=C(/CC)Cc2ccccc2)c2ccc(OCCN3CCCC3)cc2)cc1`, for which the growth in the experiment on NCI-H23 lung was 81.7%; in the experiment with NCI-H226 lung it was 96%; with NCI-H322M lung, 79.2%; in the experiment with HOP-62 NSCLC, 82.8%; with NCI-H460 lung, 20.8%; in the experiment with HOP-92 NSCLC, 79.1%. Moreover, the growth in the experiment with NCI-H522 lung was 78.4%; in the experiment with A549/ATCC NSCLC, 67.8%; with 786-0 renal it was 76.6%; in the experiment on COLO 205 colon it was -6.63% (active).

With `COc1cc(-c2cnc3nonc3n2)c(OC)c2c1OCO2`, the growth in the experiment on NCI-H23 lung is 95.4%; in the experiment on NCI-H226 lung it was 95.6%; in the experiment on NCI-H322M lung, 90.9%; in the experiment with HOP-62 NSCLC it was 101%; in the experiment with NCI-H460 lung, 102%; in the experiment with HOP-92 NSCLC, 97.9%. Moreover, the growth in the experiment on NCI-H522 lung was 78.7%; in the experiment on A549/ATCC NSCLC it was 94.1%; in the experiment on 786-0 renal, 104%; in the experiment with COLO 205 colon, 113%.

For the compound `C/C(Cc1ccc(Cl)cc1)=C(\c1ccc(OCCN2CCCCCC2)cc1)c1ccc(OC(=O)C2CCCCC2)cc1`, the growth with NCI-H23 lung was 74.8%; in the experiment on NCI-H226 lung, 79.2%; in the experiment with NCI-H322M lung, 70.5%; with HOP-62 NSCLC, 81.5%; with NCI-H460 lung it was 34.7%; in the experiment with HOP-92 NSCLC it was 29.1%. Further, the growth was 64.8% with NCI-H522 lung, 66.5% in the experiment on A549/ATCC NSCLC, 70% with 786-0 renal and -21.8% (active) with COLO 205 colon.

For the compound `CCN(CC)C12CCCCC1(C)C(C#N)(C#N)C(C#N)=C(N)O2` (stereo not given), the growth is 101% in the experiment with NCI-H23 lung; 95.6% in the experiment on NCI-H226 lung; 91.3% in the experiment with NCI-H322M lung; 98.8% with HOP-62 NSCLC; 114% in the experiment with NCI-H460 lung; 83.8% in the experiment on HOP-92 NSCLC. Also, the growth is 105% in the experiment on NCI-H522 lung, 106% in the experiment on A549/ATCC NSCLC, 108% in the experiment on 786-0 renal and 140% with COLO 205 colon.

`CCCCOc1ccc(NC(=O)n2nc(NC(C)=O)c3cc(NC(C)=O)ccc32)cc1`: the growth is 101% in the experiment with NCI-H23 lung; 99% in the experiment with NCI-H226 lung; 99.4% in the experiment on NCI-H322M lung; 108% in the experiment on HOP-62 NSCLC; 102% with NCI-H460 lung; 93% in the experiment with HOP-92 NSCLC. Besides, the growth was 91.7% with NCI-H522 lung, 102% in the experiment on A549/ATCC NSCLC, 93.2% in the experiment with 786-0 renal and 121% with COLO 205 colon.

Take `CCC(c1ccccc1)C(CC)c1ccc(O)c(O)c1` (stereo not given): the growth is 89.5% in the experiment on NCI-H23 lung; 97.4% in the experiment on NCI-H226 lung; 96.1% in the experiment with NCI-H322M lung; 124% in the experiment with HOP-62 NSCLC; 107% in the experiment on NCI-H460 lung; 83.6% in the experiment on HOP-92 NSCLC. The growth is 85.2% with NCI-H522 lung, 98.6% with A549/ATCC NSCLC, 98.9% in the experiment on 786-0 renal and 125% in the experiment on COLO 205 colon.

Turning to `CC[C@H](Nc1nc(N)nc(C)c1C#N)c1nc2cccc(NCc3ccc(C(=O)NO)cc3)c2c(=O)n1-c1ccccc1`, the growth in the experiment with NCI-H23 lung was -22.9% (active); in the experiment with NCI-H226 lung, 24.3%; with NCI-H322M lung, 15%; in the experiment with HOP-62 NSCLC it was 9.2% (active); in the experiment on NCI-H460 lung it was 3.85% (active); in the experiment with HOP-92 NSCLC it was -16.7% (active). The growth in the experiment on NCI-H522 lung was -37.6% (active); in the experiment with A549/ATCC NSCLC, 1.14% (active); in the experiment with 786-0 renal, 6.94% (active); in the experiment with COLO 205 colon it was -2.48% (active).
